Test results reported in PubChem BioAssay (NCATS).
Results filed as inconclusive are left out. Active and inactive are the calls of the source. Unless noted, the call rests on the fitted dose curve; in most records, active means well fitted inhibition curve with a large enough effect; inconclusive means small, poorly fitted or top-dose-only effect; inactive means flat fitted curve, though single readings scatter.

How the values were obtained:
[1] = AP1 Signaling Pathway (AID 357; active means well fitted curve in either direction with a large enough effect, not every such curve was filed as active;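 further: ME-180 reporter cells stimulated with EGF at its EC50 level; on the % scale 0 is the no-effect control and ±100 the full control effect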)
Procedure, shortened: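 A ratiometric CCF4 readout (405 nm excitation; 460 and 530 nm emission) quantified AP-1-driven beta-lactamase in ME-180 cells after 5 h with compound and EC50 EGF; AC50 values were derived for activators and inhibitors.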

[2] = biological target: Cytochrome P450 1A2 (Homo sapiens) (UniProt P05177); experiment: p450-cyp1a2 (AID 410; calls by dose curve; further: potency means the concentration at half of the fitted maximal effect;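 on activity change, negative = inhibition: -100% = full effect of reference inhibitor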)
Sequence of Cytochrome P450 1A2 (Homo sapiens) (P05177 whole entry, looked up): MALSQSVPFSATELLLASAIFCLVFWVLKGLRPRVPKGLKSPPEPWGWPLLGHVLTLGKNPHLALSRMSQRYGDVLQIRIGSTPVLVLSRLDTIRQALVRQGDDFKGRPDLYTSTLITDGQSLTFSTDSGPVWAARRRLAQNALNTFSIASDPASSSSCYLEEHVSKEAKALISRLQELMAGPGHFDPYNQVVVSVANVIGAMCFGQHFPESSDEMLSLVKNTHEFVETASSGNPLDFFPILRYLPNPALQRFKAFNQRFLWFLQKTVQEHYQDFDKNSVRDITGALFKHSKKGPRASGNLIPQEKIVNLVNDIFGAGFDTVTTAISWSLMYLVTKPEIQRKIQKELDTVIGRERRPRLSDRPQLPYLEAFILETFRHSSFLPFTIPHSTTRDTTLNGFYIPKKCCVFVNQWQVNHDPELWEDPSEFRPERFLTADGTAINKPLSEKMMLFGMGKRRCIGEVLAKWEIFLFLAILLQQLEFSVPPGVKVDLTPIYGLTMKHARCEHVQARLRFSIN
Procedure, shortened: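 Human CYP1A2 (20nM) demethylated Luciferin-ME at its Km (100uM) in 100mM KPO4. After 10 min compound preincubation, NADPH regeneration ran the reaction 60 min at room temperature. Luciferin was read by luminescence, normalized to 57 uM furafylline.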

[3] = Stat Signaling Pathway (AID 446; active means well fitted curve in either direction with a large enough effect, not every such curve was filed as active;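 further: ME-180 cervical cancer cells given 40 pM IL-6 alongside compound; SIE-controlled beta-lactamase reporter measured as 460/530 nm FRET emission ratio; on the % scale 0 is the no-effect control and ±100 the full control effect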)
Procedure, shortened: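 Reporter line: ME-180 cervical carcinoma, SIE-beta-lactamase. Treatment: compound with 40 pM IL-6, 5 hrs, 37 C, in low-serum OPTI-MEM with 10 mM HEPES pH 7.3. Detection: 460/530 nm fluorescence.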

[4] = biological target: Glucocorticoid receptor (Homo sapiens) (UniProt P04150); experiment: GR-GFP Redistribution (AID 450;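 active means compounds whose dose series gives a full or clear partial fitted curve of increased nuclear translocation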; further: potency means the concentration at half of the fitted maximal effect); conditions: U2OS GR-GFP nuclear translocation, laser cytometry, 2 h
Sequence of Glucocorticoid receptor (Homo sapiens) (P04150 whole entry, looked up, the tested form may be a part): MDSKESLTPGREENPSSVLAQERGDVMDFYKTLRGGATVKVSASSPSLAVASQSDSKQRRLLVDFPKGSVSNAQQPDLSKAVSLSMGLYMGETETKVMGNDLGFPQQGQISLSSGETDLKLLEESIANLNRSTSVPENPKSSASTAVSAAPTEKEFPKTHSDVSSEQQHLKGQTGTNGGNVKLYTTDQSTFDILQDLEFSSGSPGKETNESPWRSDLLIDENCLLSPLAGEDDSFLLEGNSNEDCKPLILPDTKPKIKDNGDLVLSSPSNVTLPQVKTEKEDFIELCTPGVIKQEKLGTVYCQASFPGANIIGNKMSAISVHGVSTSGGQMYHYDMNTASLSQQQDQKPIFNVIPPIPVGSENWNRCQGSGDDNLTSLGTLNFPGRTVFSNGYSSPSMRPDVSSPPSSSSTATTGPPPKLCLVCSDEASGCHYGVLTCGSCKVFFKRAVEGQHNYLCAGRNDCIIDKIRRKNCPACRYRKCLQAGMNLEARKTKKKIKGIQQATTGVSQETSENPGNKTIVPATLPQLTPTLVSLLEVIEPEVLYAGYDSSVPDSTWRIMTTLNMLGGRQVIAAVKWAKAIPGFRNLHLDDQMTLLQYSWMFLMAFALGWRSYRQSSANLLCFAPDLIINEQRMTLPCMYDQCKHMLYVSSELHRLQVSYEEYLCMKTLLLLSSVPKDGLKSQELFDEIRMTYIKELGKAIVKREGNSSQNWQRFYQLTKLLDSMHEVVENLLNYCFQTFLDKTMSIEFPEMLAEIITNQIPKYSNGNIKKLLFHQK

[5] = biological target: Glucocorticoid receptor (Homo sapiens) (UniProt P04150); experiment: GR-EFC Redistribution (AID 451; calls by dose curve; further: potency means the concentration at half of the fitted maximal effect); conditions: CHO-K1 GR-EFC translocation, beta-gal luminescence, 2 h
Procedure, shortened: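 CHO-K1 cells expressing nuclear EA and GR-ED fragments of b-gal; compounds titrated up to 46 uM final, 2 h at 37 C. GR nuclear translocation read as complemented b-gal luminescence after 1 h RT detection.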

[6] = biological target: Mitogen-activated protein kinase 10 (Mus musculus) (UniProt Q61831); experiment: JNK3 AlphaScreen Assay (AID 530; active means well fitted curve in either direction with a large enough effect, not every such curve was filed as active;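 further: kinase came from lysate of stimulated human HepG2 cells; signal reports phosphorylation of biotinylated GST-cJun 1-79 at Ser73 with 10 µM ATP; on the % scale 0 is the no-effect control and ±100 the full control effect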)
Procedure, shortened: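 qHTS format: compounds tested as titrations against IL-1beta/TNF-alpha-activated HepG2 lysate JNK3 with biotin-GST-cJun substrate and 10 uM ATP at room temperature. Loss of anti-phospho-cJun AlphaScreen signal indicates inhibition.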

[7] = biological target: 3',5'-cyclic-AMP phosphodiesterase 4B (Homo sapiens) (UniProt Q07343); experiment: qHTS Assay for Inhibitors of PDE-IV (AID 607; active means well fitted activation curve with a large enough effect in the main read-out, with a control signal flat, not every such curve was filed as active; further: % of control where 0% means no effect)
Sequence of 3',5'-cyclic-AMP phosphodiesterase 4B (Homo sapiens) (Q07343 whole entry, looked up): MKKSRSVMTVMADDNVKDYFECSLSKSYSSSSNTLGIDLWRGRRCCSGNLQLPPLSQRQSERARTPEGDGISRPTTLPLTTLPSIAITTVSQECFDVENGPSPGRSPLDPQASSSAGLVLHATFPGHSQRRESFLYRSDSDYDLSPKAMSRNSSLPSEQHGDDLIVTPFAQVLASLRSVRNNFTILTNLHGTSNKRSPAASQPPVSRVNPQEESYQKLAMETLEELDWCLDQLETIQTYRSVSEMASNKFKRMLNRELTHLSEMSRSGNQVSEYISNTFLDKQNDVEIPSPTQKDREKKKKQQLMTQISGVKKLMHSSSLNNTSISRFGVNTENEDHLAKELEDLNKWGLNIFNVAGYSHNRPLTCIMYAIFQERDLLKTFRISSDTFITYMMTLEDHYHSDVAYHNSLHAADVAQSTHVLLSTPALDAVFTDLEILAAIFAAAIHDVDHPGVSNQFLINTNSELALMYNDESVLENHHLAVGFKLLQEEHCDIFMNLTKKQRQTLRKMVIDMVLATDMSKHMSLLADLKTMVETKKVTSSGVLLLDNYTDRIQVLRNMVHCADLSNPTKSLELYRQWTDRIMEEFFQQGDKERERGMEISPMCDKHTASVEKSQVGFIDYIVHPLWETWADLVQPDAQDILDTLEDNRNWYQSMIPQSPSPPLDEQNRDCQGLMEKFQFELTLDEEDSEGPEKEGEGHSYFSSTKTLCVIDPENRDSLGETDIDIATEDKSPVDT
Procedure, shortened: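 Cell-based read-out of cAMP via a modified cyclic nucleotide-gated channel and membrane potential dye (535/590 nm) in HEK293 cells expressing PDE4 endogenously. Compounds tested up to 22.9 uM final; 100 uM RO 20-1724 reference.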

[8] = qHTS Assay for Lipid Storage Modulators (AID 1519; calls by dose curve); conditions: Drosophila S3 cells, BODIPY lipid droplet/cell ratio, laser cytometry, cells loaded with oleic acid
Procedure, shortened: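 Cells seeded at 5,000 per well were treated with compounds over a concentration series and loaded with oleic acid (400 uM, as added). Lipid droplet fluorescence (488 nm excitation, 500-530 nm channel) was read by laser-scanning cytometry and normalized to 20 uM Triacsin C.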

[9] = biological target: Luciferin 4-monooxygenase (Photinus pyralis) (UniProt P08659); experiment: Biochemical firefly luciferase enzyme assay for NPC (AID 624030);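 further: purified P. pyralis luciferase at 10 nM with luciferin and ATP substrate; 0% = DMSO and -100% = full luciferase inhibition by PTC124 control; nearly all actives have a fitted effect of over 70% in size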
Sequence of Luciferin 4-monooxygenase (Photinus pyralis) (P08659 whole entry, looked up): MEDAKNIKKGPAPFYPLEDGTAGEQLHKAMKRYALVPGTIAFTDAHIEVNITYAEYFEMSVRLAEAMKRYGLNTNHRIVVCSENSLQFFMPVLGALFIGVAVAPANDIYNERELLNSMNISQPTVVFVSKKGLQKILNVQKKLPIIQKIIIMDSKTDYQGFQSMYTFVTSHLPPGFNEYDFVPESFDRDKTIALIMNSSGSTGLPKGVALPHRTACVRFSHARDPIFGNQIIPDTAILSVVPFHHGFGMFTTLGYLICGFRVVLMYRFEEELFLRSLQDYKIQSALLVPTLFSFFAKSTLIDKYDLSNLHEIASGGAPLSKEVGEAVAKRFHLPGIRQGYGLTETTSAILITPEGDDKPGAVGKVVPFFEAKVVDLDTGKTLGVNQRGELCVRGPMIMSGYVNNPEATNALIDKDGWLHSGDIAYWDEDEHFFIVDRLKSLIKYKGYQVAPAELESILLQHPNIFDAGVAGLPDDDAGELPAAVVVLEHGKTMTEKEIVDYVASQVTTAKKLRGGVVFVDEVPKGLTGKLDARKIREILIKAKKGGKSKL
Procedure, shortened: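 Purified P. pyralis luciferase at 10 nM in 50 mM Tris Acetate (final), luminescence read within 5 minutes of enzyme addition to compounds. Activity normalised to PTC124 versus DMSO; concentration-response curves classed by r2, magnitude and activity.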

[10] = qHTS profiling for inhibitors of Plasmodium falciparum proliferation (AID 504749);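 further: 0% = DMSO vehicle and full inhibition = artemisinin control; nearly all actives have a fitted effect of over 60% in size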; conditions: P. falciparum in erythrocytes, SYBR Green DNA, 72 h, at 12.8 µM (top of the series)
Procedure, shortened: (§1)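 Readout was DNA-dye fluorescence from lysed cultures, ex 485/em 535 nm. Parasitized red cells had grown 72 h with compound; data scaled between 0.29 uM artemisinin and DMSO wells and corrected using vehicle-only plates.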

C2A = experiment: as above; conditions: P. falciparum in erythrocytes, SYBR Green DNA, 72 h; series mostly up to 12.8 µM
Procedure, shortened: as §1

CP217 = experiment: as above; conditions: P. falciparum in erythrocytes, SYBR Green DNA, 72 h; series mostly up to 12.8 µM
Procedure, shortened: as §1

CP238 = experiment: as above; conditions: P. falciparum in erythrocytes, SYBR Green DNA, 72 h; series mostly up to 12.8 µM
Procedure, shortened: as §1

CP250 = experiment: as above; conditions: P. falciparum in erythrocytes, SYBR Green DNA, 72 h; series mostly up to 12.8 µM
Procedure, shortened: as §1

FAB9 = experiment: as above; conditions: P. falciparum in erythrocytes, SYBR Green DNA, 72 h; series mostly up to 12.8 µM
Procedure, shortened: as §1

JCK = experiment: as above; conditions: P. falciparum in erythrocytes, SYBR Green DNA, 72 h; series mostly up to 12.8 µM
Procedure, shortened: as §1

PC49 = experiment: as above; conditions: P. falciparum in erythrocytes, SYBR Green DNA, 72 h; series mostly up to 12.8 µM
Procedure, shortened: as §1

SC27B = experiment: as above; conditions: P. falciparum in erythrocytes, SYBR Green DNA, 72 h; series mostly up to 12.8 µM
Procedure, shortened: as §1

[11] = biological target: Ubiquitin carboxyl-terminal hydrolase 1 (Homo sapiens) (UniProt O94782); experiment: Inhibitors of USP1/UAF1: Pilot qHTS (AID 504865);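 further: rhodamine fluorescence freed from ubiquitin-rhodamine substrate followed over time; top concentration of the series differs between compounds; on the % scale 0 is the no-effect control and ±100 the full control effect; nearly all actives have a fitted effect of over 35% in size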
Sequence of Ubiquitin carboxyl-terminal hydrolase 1 (Homo sapiens) (O94782 whole entry, looked up): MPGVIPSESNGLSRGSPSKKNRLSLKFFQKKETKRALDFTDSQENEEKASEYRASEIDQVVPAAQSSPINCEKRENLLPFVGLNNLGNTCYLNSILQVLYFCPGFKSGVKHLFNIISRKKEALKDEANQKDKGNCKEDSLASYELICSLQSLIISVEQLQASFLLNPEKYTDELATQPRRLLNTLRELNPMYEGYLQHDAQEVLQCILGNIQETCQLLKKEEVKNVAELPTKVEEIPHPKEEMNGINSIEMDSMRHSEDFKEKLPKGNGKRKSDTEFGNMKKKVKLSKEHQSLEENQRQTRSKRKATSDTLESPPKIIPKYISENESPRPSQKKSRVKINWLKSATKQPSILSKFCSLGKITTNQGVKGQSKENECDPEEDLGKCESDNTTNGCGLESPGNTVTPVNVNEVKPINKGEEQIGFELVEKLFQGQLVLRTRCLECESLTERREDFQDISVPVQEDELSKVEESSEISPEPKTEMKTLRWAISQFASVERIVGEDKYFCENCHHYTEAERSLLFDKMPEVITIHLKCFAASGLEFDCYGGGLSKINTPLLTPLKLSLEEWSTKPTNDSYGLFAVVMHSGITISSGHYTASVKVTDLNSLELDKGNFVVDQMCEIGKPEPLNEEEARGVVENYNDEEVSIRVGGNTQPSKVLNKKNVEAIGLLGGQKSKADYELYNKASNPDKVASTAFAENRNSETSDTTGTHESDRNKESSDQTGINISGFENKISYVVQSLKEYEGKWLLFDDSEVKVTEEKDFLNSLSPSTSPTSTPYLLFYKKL
Procedure, shortened: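 Enzyme-free wells gave the negative control, while test wells held 1nM USP1/UAF1 preincubated with compound for 15 min at room temperature. Ub-Rho at 150nM final started the reaction, and fluorescence at 480/540 nm was recorded kinetically.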

[12] = NFAT Signaling Pathway (AID 444; active means well fitted curve in either direction with a large enough effect, not every such curve was filed as active;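 further: carbachol stimulus at about its EC50 of 1 µM final; on the % scale 0 is the no-effect control and ±100 the full control effect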); conditions: Jurkat NFAT-bla M1, carbachol, beta-lactamase ratio, 5 h; at 17.2 µM (top of the series) unless noted
Procedure, shortened: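 Jurkat cells with NFAT-driven β-lactamase reporter and co-expressed M1 receptor, stimulated with carbachol (final 1 uM, ~EC50), compound titration, 5 h at 37 °C. CCF4 loaded 1 h at RT; 460/530 nm ratio gave %activity and AC50.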

[13] = measured here: cell count channel max response
[14] = measured here: lipid channel max response

COc1ccc(C[C@@](C)(N)C(=O)O)cc1OC
-10.3%: max response [8, 13]
-12.4%: max response [8, 14]
inactive: outcome [1] | Potency [2] | outcome [3] | Potency [4] > 20.6 µM | Potency [5] > 20.6 µM | Potency [6] | outcome [7] | activity change, negative = inhibition ([8]; at 25.7 µM (top of the series)) -2.09% | Potency [9] | activity, negative = inhibition ([10]; parasite line A) 3.21% | activity, negative = inhibition ([10]; parasite line B) -23.5% | Potency (C2A) | Potency (CP217) | Potency (CP238) | Potency (CP250) | Potency (FAB9) | Potency (JCK) | Potency (PC49) | Potency (SC27B)

C[C@H]1CC[C@@H]2[C@@H](C)[C@H]3[C@H](C[C@H]4[C@@H]5CC=C6C[C@@H](O[C@]7(O[C@H]8O[C@@H](C)[C@@H](O)[C@@H](O)[C@@H]8O)C[C@@H](O[C@@H]8O[C@H](CO)[C@@H](O)[C@H](O)[C@@H]8O)[C@@H](O)[C@H](CO)O7)CC[C@]6(C)[C@H]5CC[C@@]34C)N2C1
-8.96%: max response [8, 13]
-10.1%: max response [8, 14]
inactive: outcome [1] | Potency [2] | outcome [3] | Potency [4] > 20.6 µM | Potency [5] > 20.6 µM | Potency [6] | outcome [7] | activity change, negative = inhibition ([8]; at 25.7 µM (top of the series)) -0.703% | Potency [11]

CN1CCN([C@@H](c2ccccc2)c2ccc(Cl)cc2)CC1
-18.7%: max response [8, 14]
inactive: outcome [1] | Potency [2] | outcome [3] | Potency [4] > 20.6 µM | Potency [5] > 20.6 µM | Potency [6] | outcome [7] | activity change, negative = inhibition ([8]; at 25.7 µM (top of the series)) -3.4% | Potency [11] | Potency [9] | activity, negative = inhibition ([10]; parasite line A) 1.67% | activity, negative = inhibition ([10]; parasite line B) -12.4% | Potency (C2A) | Potency (CP217) | Potency (CP238) | Potency (CP250) | Potency (FAB9) | Potency (JCK) | Potency (PC49) | Potency (SC27B)
-16%: max response [8, 13]

CN=C(NC#N)NCCSC[C@H]1N=CN=C1C
inactive: outcome [1] | Potency [2] | activity change, negative = inhibition [12] -3.43% | outcome [3] | Potency [6] | outcome [7] | activity change, negative = inhibition ([8]; at 25.7 µM (top of the series)) -0.0882% | Potency [11]
-1.59%: max response [8, 13]
-1.32%: max response [8, 14]

C#C[C@@]1(O)CC[C@@H]2[C@@H]3CCC4=CC(=O)CC[C@@H]4[C@H]3CC[C@]21C
inactive: outcome [1] | Potency [2] | activity change, negative = inhibition [12] -7.42% | outcome [3] | Potency [6] | outcome [7] | activity change, negative = inhibition ([8]; at 25.7 µM (top of the series)) -2.83% | Potency [11]
-8.09%: max response [8, 13]
-9.96%: max response [8, 14]

CN(C)c1ccc(-c2nccc(NCc3ccccc3)n2)cc1
-4.09%: max response [8, 13]
-1.11%: max response [8, 14]
active: Potency [2] 1.26 µM
inactive: outcome [1] | outcome [3] | Potency [4] > 46 µM | Potency [5] > 46 µM | Potency [6] | activity change, negative = inhibition ([8]; at 57.5 µM (top of the series)) 2.02% | Potency [11]

CCC(=O)OCC(=O)[C@@]1(OC(=O)CC)[C@H](C)C[C@@H]2[C@H]3CCC4=CC(=O)C=C[C@]4(C)[C@]3(Cl)[C@@H](O)C[C@@]21C
inactive: outcome [1] | Potency [2] | activity change, negative = inhibition [12] -10.9% | outcome [3] | Potency [6] | outcome [7] | activity change, negative = inhibition ([8]; at 25.7 µM (top of the series)) -9.54%
-5.37%: max response [8, 13]
-14.6%: max response [8, 14]

C#C[C@@]1(OC(C)=O)CC[C@@H]2[C@@H]3CCC4=C[C@@H](OC(C)=O)CC[C@H]4[C@H]3CC[C@]21C
inactive: outcome [1] | Potency [2] | outcome [3] | Potency [4] > 20.6 µM | Potency [5] > 20.6 µM | Potency [6] | activity change, negative = inhibition ([8]; at 25.7 µM (top of the series)) -2.38% | Potency [11]
-9.18%: max response [8, 13] | max response [8, 14]

CC[C@@H]1OC(=O)[C@H](C)[C@H](O[C@@H]2C[C@](C)(OC)[C@H](O)[C@H](C)O2)[C@H](C)[C@H](O[C@@H]2O[C@@H](C)C[C@@H](N(C)C)[C@@H]2O)[C@](C)(O)C[C@H](C)[C@@H]2N[C@H](COCCOC)O[C@H]([C@@H]2C)[C@]1(C)O
inactive: outcome [1] | Potency [2] | activity change, negative = inhibition [12] -16.7% | outcome [3] | Potency [6] | outcome [7] | activity change, negative = inhibition ([8]; at 25.7 µM (top of the series)) -3.92% | Potency [11]
-9.89%: max response [8, 14]
-8.33%: max response [8, 13]

CC(C)(CS)C(=O)N1CCC[C@H]1C(=O)O
inactive: outcome [1] | Potency [2] | outcome [3] | Potency [4] > 20.6 µM | Potency [5] > 20.6 µM | Potency [6] | outcome [7] | activity change, negative = inhibition ([8]; at 25.7 µM (top of the series)) 1% | Potency [11]
2.97%: max response [8, 13]
4.64%: max response [8, 14]

CC(C)NC[C@H]1CCc2cc(CO)c([N+](=O)[O-])cc2N1
inactive: outcome [1] | outcome [3] | Potency [4] > 20.6 µM | Potency [5] > 20.6 µM | outcome [7] | activity change, negative = inhibition ([8]; at 25.7 µM (top of the series)) -3.1% | Potency [11] | Potency [9] | activity, negative = inhibition ([10]; parasite line A) 7.96% | activity, negative = inhibition ([10]; parasite line B) 12.7% | Potency (C2A) | Potency (CP217) | Potency (CP238) | Potency (CP250) | Potency (FAB9) | Potency (JCK) | Potency (PC49) | Potency (SC27B)
active: Potency [2] 10 µM
-14.1%: max response [8, 14]
-10%: max response [8, 13]

COC(=O)Nc1nc2ccc(SC(C)C)cc2[nH]1
-2.31%: max response [8, 13]
active: Potency [2] 0.501 µM
inactive: outcome [1] | outcome [3] | Potency [4] > 20.6 µM | Potency [5] > 20.6 µM | Potency [6] | outcome [7] | activity change, negative = inhibition ([8]; at 25.7 µM (top of the series)) -1.67% | Potency [11]
-4.22%: max response [8, 14]

COc1ccc(CNc2ncncc2-c2ccccc2CN(C)C)c(OC)c1
inactive: outcome [1] | outcome [3] | Potency [4] > 46 µM | Potency [5] > 46 µM | Potency [6] | outcome [7] | activity change, negative = inhibition ([8]; at 57.5 µM (top of the series)) 6.9% | Potency [11]
9.69%: max response [8, 13]
19.6%: max response [8, 14]
active: Potency [2] 15.8 µM

C[C@@H]1C[C@@H]2[C@H]3CCC4=CC(=O)C=C[C@]4(C)[C@]3(F)[C@@H](O)C[C@]2(C)[C@@]1(O)C(=O)CO
2.12%: max response [8, 13]
-8.18%: max response [8, 14]
inactive: outcome [1] | Potency [2] | activity change, negative = inhibition [12] -9.85% | outcome [3] | outcome [7] | activity change, negative = inhibition ([8]; at 25.7 µM (top of the series)) -3.53% | Potency [11]
